Assay outcomes: PubChem BioAssay, several laboratories
In the library only some 0.97% were active in any assay of this set; here they are far more common.
AI-2 QS modul: modulates the Vibrio harveyi AI-2 quorum sensing system | 0.4% of 300,000 active | activity change, % at 7.5 µM | AID 2094 | Vibrio harveyi JMH597 AI-2 luminescence/OD600 ratio, 9 h; hits give low values; strain lacks LuxN and CqsS sensors; 0 = neutral-control median; in the data active = activity change below about -75%, passing the limit was not always enough;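 note: luminescence divided by OD600 gain over 9 h not by final OD600 alone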
S1P3 antagonist: S1P3 (human) receptor antagonism. inhibition, % at 4.98 µM. AID 485. 0.27% of 170,000 active. CHO S1P3 NFAT-BLA reporter, FRET fluorescence, antagonist mode. Q99500;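 active = inhibition above the plate cutoff, the mean inhibition of test wells on that plate plus 3 SD, cut at about 28% in these data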;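 note: cells challenged with S1P at its EC80 of 0.8 µM; blue over green emission ratio from cleaved BLA substrate after 4 h stimulation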
S1P4 antag: antagonists of human S1P4 receptor; O95977; S1P4-expressing cells, antagonist mode, reporter read-out; inhibition, % at 4.98 µM; 0.26% of 220,000 active; AID 1510; in the data active = inhibition above about 29%
Target sequence (O95977 whole entry, looked up): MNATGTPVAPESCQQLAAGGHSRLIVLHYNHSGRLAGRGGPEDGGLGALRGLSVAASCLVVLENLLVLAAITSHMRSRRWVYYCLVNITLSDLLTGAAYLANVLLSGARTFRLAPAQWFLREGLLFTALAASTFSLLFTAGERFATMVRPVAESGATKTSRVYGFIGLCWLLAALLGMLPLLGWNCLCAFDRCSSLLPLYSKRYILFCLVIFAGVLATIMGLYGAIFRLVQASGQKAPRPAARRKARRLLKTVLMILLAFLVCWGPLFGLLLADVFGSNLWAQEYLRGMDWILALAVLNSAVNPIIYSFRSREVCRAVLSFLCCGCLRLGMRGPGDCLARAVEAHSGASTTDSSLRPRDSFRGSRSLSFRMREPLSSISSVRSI
Hsp70 activator: switches on Hsp70 transcription; activation, % at 10 µM; 0.04% of 200,000 active; HeLa Hsp70 promoter luciferase reporter, luminescence; scaled: vehicle 0, proteasome-inhibitor control 100%;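 active = activation above the mean across all tested compounds plus 3 SD, cutoff set per campaign, cut at about 5.5% in these data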
S1P4 agonist: agonists of human S1P4 receptor. 0.35% of 220,000 active. S1P4-expressing cell line, agonist reporter assay. O95977. activation, % at 4.98 µM; in the data active = activation above about 11%
S1P4 agonist cf: human S1P4 agonism, confirmation; shares compounds with S1P4 agonist; S1P4 agonist cell-based reporter assay; activation, % at 4.98 µM; 7% of 740 active; in the data active = activation above about 12%
S1P1 ag: activates human S1P1, counter-screen for S1P4 agonists | shares compounds with S1P4 agonist | S1P1 agonist cell-based assay, activation | 4% of 740 active | activation, % at 4.98 µM | AID 1563; in the data active = activation above about 21%
Numbers stand for hits.

Results for COc1ccc(CN(CC2CCC(C(=O)O)CC2)C(=S)Nc2ccccc2C)cc1 (stereo not drawn) ?
AI-2 QS modul: inactive; S1P3 antagonist: inactive; S1P4 antag: inactive; Hsp70 activator: inactive; S1P4 agonist: inactive

What do the screens show for `Cc1ccc(CN(c2ccc(C(=O)NCC3CCCO3)cc2)S(C)(=O)=O)cc1` (stereo not drawn)?
AI-2 QS modul: inactive; S1P3 antagonist: inactive; S1P4 antag: inactive; Hsp70 activator: inactive; S1P4 agonist: 30; S1P4 agonist cf: inactive; S1P1 ag: inactive

Results for CC(C)C(=O)NC(=S)Nc1ccccc1C(=O)NC1CCCCC1 ?
AI-2 QS modul: inactive; S1P3 antagonist: inactive; S1P4 antag: inactive; Hsp70 activator: inactive; S1P4 agonist: 58; S1P4 agonist cf: inactive; S1P1 ag: inactive

What do the screens show for `CCOC(=O)CS(=O)(=O)c1ccc(O)cc1`?
AI-2 QS modul: inactive; S1P3 antagonist: inactive; S1P4 antag: inactive; Hsp70 activator: inactive; S1P4 agonist: 22; S1P4 agonist cf: inactive; S1P1 ag: inactive

How did Nn1cc(-c2ccccc2)nc1SCC(=O)NCCc1ccccc1 do in these assays?
AI-2 QS modul: inactive; S1P3 antagonist: inactive; S1P4 antag: inactive; Hsp70 activator: inactive; S1P4 agonist: inactive

What do the screens show for `Cc1nnc(SCCn2c(N3CCN(C)CC3)nc3c2c(=O)n(C)c(=O)n3C)s1`?
AI-2 QS modul: inactive; S1P3 antagonist: inactive; S1P4 antag: inactive; Hsp70 activator: inactive; S1P4 agonist: 45; S1P4 agonist cf: inactive; S1P1 ag: inactive

What do the screens show for `C/C(=N/NC(=O)c1ccccn1)c1ccco1`?
AI-2 QS modul: inactive; S1P4 antag: inactive; Hsp70 activator: inactive; S1P4 agonist: inactive

What do the screens show for `Cc1ccc(C2(C)NC(=O)N(CC(=O)N(Cc3ccccc3)C(C)(C)C)C2=O)cc1` (stereo not drawn)?
AI-2 QS modul: inactive

What do the screens show for `Cn1c(SCC(=O)c2ccc3c(c2)OCO3)nnc1C1COc2ccccc2O1` (stereo not drawn)?
AI-2 QS modul: inactive; S1P3 antagonist: inactive; S1P4 antag: inactive; Hsp70 activator: inactive; S1P4 agonist: 11; S1P4 agonist cf: 62; S1P1 ag: inactive

What do the screens show for `Cc1ccccc1CC1(CO)CCCN(C(=O)c2cc(Cl)ccc2F)C1` (stereo not drawn)?
AI-2 QS modul: inactive; S1P3 antagonist: inactive; S1P4 antag: inactive; Hsp70 activator: inactive; S1P4 agonist: 26; S1P4 agonist cf: inactive; S1P1 ag: inactive

Results for CC/C(O)=C1\C(=O)CCCC1=NCCc1nc2ccccc2[nH]1 ?
AI-2 QS modul: inactive; S1P3 antagonist: inactive; S1P4 antag: inactive; Hsp70 activator: inactive; S1P4 agonist: inactive

How did COC(=O)c1cc(C(=O)OC)cc(N2C(=O)CC(NNC(=O)c3ccc(C)cc3)C2=O)c1 (stereo not drawn) do in these assays?
AI-2 QS modul: inactive; S1P3 antagonist: inactive; S1P4 antag: inactive; Hsp70 activator: inactive; S1P4 agonist: 29; S1P4 agonist cf: inactive; S1P1 ag: inactive

Results for CCCc1ccc(OCC(=O)Nc2cc(S(=O)(=O)CC)ccc2O)cc1 ?
AI-2 QS modul: inactive; S1P3 antagonist: inactive; S1P4 antag: inactive; Hsp70 activator: inactive; S1P4 agonist: 12; S1P4 agonist cf: inactive; S1P1 ag: inactive

What do the screens show for `Nc1nc2c(F)c(F)c(F)cc2s1`?
AI-2 QS modul: inactive; S1P3 antagonist: inactive; S1P4 antag: inactive; Hsp70 activator: inactive; S1P4 agonist: inactive

How did O=C(CNC(=O)OCc1ccccc1)Oc1ccc2ccc(=O)oc2c1 do in these assays?
AI-2 QS modul: inactive

How did O=C1CC(c2ccc(O)cc2)Oc2cc(O)cc(O)c21 (stereo not drawn) do in these assays?
AI-2 QS modul: inactive; S1P3 antagonist: inactive; S1P4 antag: inactive; Hsp70 activator: inactive; S1P4 agonist: inactive

How did C#CCOc1ccccc1/C=N/NC(=O)c1ccccc1OCc1ccccc1 do in these assays?
AI-2 QS modul: inactive

Results for O=C(NC(c1cccnc1)C(F)(F)F)c1cc(COc2ccc3c(c2)CCCC3)on1 (stereo not drawn) ?
AI-2 QS modul: inactive

Results for COc1ccc2cc(C(=O)NCc3ccccc3)c(=Nc3ccc(C(=O)O)cc3)oc2c1 ?
AI-2 QS modul: inactive; S1P3 antagonist: inactive; S1P4 antag: inactive; Hsp70 activator: inactive; S1P4 agonist: inactive

What do the screens show for `COc1cc(/C=N/N(C)C)cc(Br)c1O`?
AI-2 QS modul: inactive; S1P3 antagonist: inactive; S1P4 antag: inactive; S1P4 agonist: 39; S1P4 agonist cf: inactive; S1P1 ag: inactive

Results for CCOC(=O)C1C(=O)N(C(=O)c2cncc(Br)c2)CC1c1ccccc1 (stereo not drawn) ?
AI-2 QS modul: inactive; S1P3 antagonist: inactive; S1P4 antag: inactive; Hsp70 activator: inactive; S1P4 agonist: 20; S1P4 agonist cf: inactive; S1P1 ag: inactive

How did NC(=O)CS(=O)(=O)c1ccc(Cl)cc1 do in these assays?
AI-2 QS modul: inactive; S1P3 antagonist: inactive; S1P4 antag: inactive; Hsp70 activator: inactive; S1P4 agonist: 25; S1P4 agonist cf: inactive; S1P1 ag: inactive

How did Clc1ccc(N2N=C(c3cccs3)CC2c2ccco2)cc1 (stereo not drawn) do in these assays?
AI-2 QS modul: inactive; S1P4 antag: inactive; Hsp70 activator: inactive; S1P4 agonist: 14.1; S1P4 agonist cf: 18.9; S1P1 ag: 55.2

Results for O=c1ccnc(Nc2ccc([N+](=O)[O-])cc2)[nH]1 ?
AI-2 QS modul: inactive

How did COc1ccc(/C=C/C(=O)Nc2nonc2NC(C)=O)cc1 do in these assays?
AI-2 QS modul: inactive; S1P3 antagonist: inactive; S1P4 antag: inactive; Hsp70 activator: inactive; S1P4 agonist: 38; S1P4 agonist cf: inactive; S1P1 ag: inactive

How did O=[N+]([O-])c1cc(Cl)c2cccnc2c1O do in these assays?
AI-2 QS modul: inconclusive; S1P3 antagonist: inactive; S1P4 antag: inactive; Hsp70 activator: inactive; S1P4 agonist: inactive

Results for CC(C)CCOP(=O)(c1ccccc1)c1ccccc1 ?
AI-2 QS modul: inactive; S1P3 antagonist: inactive; S1P4 antag: inactive; Hsp70 activator: inactive; S1P4 agonist: 57.6; S1P4 agonist cf: inactive; S1P1 ag: inactive

How did O=C(Cc1cccs1)Nc1ccccc1NC(=O)Cc1cccs1 do in these assays?
AI-2 QS modul: inactive; S1P3 antagonist: inactive; S1P4 antag: inactive; Hsp70 activator: inactive; S1P4 agonist: inactive

What do the screens show for `O=C(Oc1ccc2ccccc2c1)c1cncc(Br)c1`?
AI-2 QS modul: inactive; S1P4 antag: inactive; Hsp70 activator: inactive; S1P4 agonist: inactive

Results for COc1cc(/C=N\Nc2nc3ccccc3[nH]2)cc(OC)c1OC ?
AI-2 QS modul: inactive; S1P4 antag: inactive; Hsp70 activator: inactive; S1P4 agonist: inactive

Results for COc1cccc(NC(=O)Cc2ccccc2)c1 ?
AI-2 QS modul: inactive; S1P3 antagonist: inactive; S1P4 antag: inactive; Hsp70 activator: inactive; S1P4 agonist: inactive

How did S=C(c1cn(CCOc2cccc3ccccc23)c2ccccc12)N1CCCC1 do in these assays?
AI-2 QS modul: inactive; S1P3 antagonist: inactive; S1P4 antag: inactive; Hsp70 activator: inactive; S1P4 agonist: 29; S1P4 agonist cf: inactive; S1P1 ag: inactive

Results for CCNc1nc2nc3ccc(C)cn3c(=O)c2cc1C(=O)NCC1CCCO1 (stereo not drawn) ?
AI-2 QS modul: inactive; S1P3 antagonist: inactive; S1P4 antag: inactive; Hsp70 activator: inactive; S1P4 agonist: 13; S1P4 agonist cf: inactive; S1P1 ag: inactive
